Source: PubChem BioAssay (NCI)
This is part of a sample that, as a whole, favours compounds with a hit. Of some 83,000 tested, about 20% had one in any assay.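 Single-concentration screen, 48 h exposure, 96-well plates. Endpoint: percent growth. Below 10 = active.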 Calls of active or inactive are those of the source.

How the values were obtained:
Assay in all cases: NCI-60 one-dose screen, 48 h (100 = growth as untreated, 0 = no growth, -100 = all killed)
Settings in all cases: 10 µM unless noted
[1] = tested on: SK-MEL-2 melanoma
[2] = tested on: EKVX NSCLC
[3] = tested on: SN12C renal
[4] = tested on: UO-31 renal
[5] = tested on: TK-10 renal
[6] = tested on: ACHN renal
[7] = tested on: CAKI-1 renal
[8] = tested on: A498 renal
[9] = tested on: CCRF-CEM leukemia
[10] = tested on: MOLT-4 leukemia

Measured: growth

CCOC(=O)C#Cc1c(C(=O)OCC)nnn1Cc1ccc([N+](=O)[O-])cc1
active: [4] 4.18% | [5] -10.9% | [6] -53.6% | [7] -52% | [9] -21.3%
inactive: [1] 109% | [2] 106% | [3] 58.6% | [8] 107% | [10] 14.9%

O=S(=O)(NCCNc1nccc(-c2c(-c3ccc(F)c(O)c3)nc3occn23)n1)c1ccc(Cl)cc1
inactive: [1] 42.2% | [2] 104% | [3] 80.7% | [4] 81.6% | [5] 122% | [6] 76.5% | [7] 92.7% | [8] 97.9% | [9] 70.7% | [10] 84.1%

CCc1ncnc2c1ccn2C(C)c1ccc(OC)c(F)c1 (stereo not given)
inactive: [1] 34.3% | [2] 51.9% | [3] 67% | [4] 60.1% | [5] 58.8% | [6] 75.4% | [7] 40.5% | [8] 46.3% | [9] 42.4% | [10] 32.7%

CCOC(=O)c1nn(-c2ccc(S(N)(=O)=O)cc2)c2nc(C)cc(=O)n12
inactive: [1] 109% | [2] 104% | [3] 96.7% | [4] 86.1% | [5] 94.7% | [6] 108% | [7] 90.8% | [8] 88.3% | [9] 105% | [10] 119%

CCN(CC)Cc1cc(C=C2C(=O)NC(=S)NC2=O)cc(OC)c1O
inactive: [1] 119% | [2] 106% | [3] 100% | [4] 90.1% | [5] 110% | [6] 107% | [7] 99.3% | [8] 98.8% | [9] 104% | [10] 108%

C#COc1cccc(Nc2c(C#N)cnc3ncc(NC(=O)CCl)cc23)c1
inactive: [1] 12.4% [6.25 µM] | [2] 52% [6.25 µM] | [3] 17.3% [6.25 µM] | [4] 41.1% [6.25 µM] | [5] 26.8% [6.25 µM] | [6] 32.4% [6.25 µM] | [7] 36.1% [6.25 µM] | [8] 56.7% [6.25 µM]
active: [9] -25.3% [6.25 µM] | [10] -2.02% [6.25 µM]

CCOC(=O)c1c(NC(=O)c2cccc(C(F)(F)F)c2)sc2c(CN(C)C)c(O)ccc12
inactive: [1] 108% | [2] 98.8% | [3] 90% | [4] 48.9% | [5] 113% | [6] 45.5% | [7] 71.1% | [8] 82% | [10] 43.4%
active: [9] 9.93%

O=C(O)c1ccc(-n2cc(/C=N/Nc3ccccc3)c(-c3ccc(F)cc3F)n2)cc1
inactive: [1] 15.4% | [2] 55.2% | [3] 73.1% | [4] 13% | [5] 57.4% | [6] 47.1% | [7] 28.5% | [8] 81.7% | [9] 26.6% | [10] 38.7%

CCOC(=O)c1csc(NC(=O)COc2ccc(/C=C3\Oc4ccccc4C3=O)cc2)n1
active: [4] -14%
inactive: [1] 94.8% | [2] 74% | [3] 91% | [5] 119% | [6] 108% | [7] 91.2% | [8] 119% | [9] 23.5% | [10] 42.2%

O=C(Nc1ccccc1O)c1ccc(CNC(=O)c2sccc2Nc2ccnc(C(F)(F)F)c2)cc1
active: [1] 0.0247% | [5] 4.53% | [8] 6.31%
inactive: [2] 59.2% | [3] 57.8% | [4] 27.2% | [6] 49.3% | [7] 35.2% | [9] 10.8% | [10] 12.1%

Cc1ccccc1/C=C/C(=O)c1cccc(OCCCOc2cccc(C(=O)/C=C/c3ccccc3C)c2)c1
inactive: [1] 102% [3 µM] | [2] 95.1% [3 µM] | [3] 91.8% [3 µM] | [4] 82.8% [3 µM] | [5] 108% [3 µM] | [6] 102% [3 µM] | [7] 77.5% [3 µM] | [8] 104% [3 µM] | [9] 96.2% [3 µM] | [10] 90% [3 µM]

CC(=O)Oc1ccc(C)cc1C
inactive: [1] 99.7% | [2] 112% | [3] 102% | [4] 85.7% | [5] 102% | [6] 101% | [7] 101% | [8] 87.4% | [9] 102% | [10] 106%

CCCCNCCCCCNc1cc(OC)cc2cccnc12
inactive: [1] 106% | [2] 106% | [3] 97.6% | [4] 63.1% | [5] 100% | [6] 100% | [7] 114% | [8] 87.9% | [9] 106% | [10] 100%

O=C(c1ccccc1)c1ccc(C2CCCCC2)cc1
inactive: [1] 110% | [2] 81.9% | [3] 90.7% | [4] 98.2% | [5] 81.5% | [6] 97.1% | [7] 82.2% | [8] 77.9% | [9] 96.2% | [10] 104%

O=C(Nc1nc2ccc(C(=O)N3CCN(/C=C/c4ccccc4)CC3)cc2s1)c1ccc(NCCc2ccccc2)c([N+](=O)[O-])c1
inactive: [1] 87.6% | [2] 50.6% | [3] 61.3% | [4] 37.8% | [5] 87.7% | [6] 80.9% | [7] 50.6% | [8] 48.3% | [9] 22.8% | [10] 27.4%

COc1ccc(C2=Nc3c(N)nc(N)nc3NC(c3cccc(Nc4ccnc5cc(C(F)(F)F)ccc45)c3)C2)cc1 (stereo not given)
inactive: [1] 75.5% | [2] 72.3% | [3] 75.7% | [4] 70% | [5] 108% | [6] 96.4% | [7] 60.7% | [8] 84.7% | [9] 53.9% | [10] 24.3%

O=C(Cn1cc(CSc2nc3ccccc3o2)nn1)Nc1ccc(F)cc1F
inactive: [1] 114% | [2] 119% | [3] 96.4% | [4] 103% | [5] 117% | [6] 93.9% | [7] 105% | [8] 112% | [9] 113% | [10] 120%

CN(c1cc2ncc(=O)[nH]c2cc1NC(N)=NCc1ccc(Cl)cc1)C1CCCCC1
inactive: [1] 92.7% | [2] 82.6% | [3] 67.9% | [4] 91% | [5] 85.2% | [6] 98.3% | [7] 98.5% | [8] 80.5% | [9] 21.9% | [10] 35.5%

O=C(O)CCCN1C(=O)/C(=C/c2cn(-c3ccccc3)nc2-c2ccc([N+](=O)[O-])cc2)SC1=S
inactive: [1] 77.6% | [2] 67% | [3] 50% | [4] 40.2% | [5] 78.2% | [6] 56.8% | [7] 65.1% | [8] 88.2% | [9] 27.6% | [10] 54.5%

C=C1C(=O)O[C@H]2[C@H]1CC/C(COC(=O)/C=C\C(=O)NCc1ccc(Cn3c(=O)sn(CCI)c3=O)cc1)=C\CC[C@@]1(C)O[C@@H]21
inactive: [1] 75% | [2] 61.7% | [3] 57.9% | [4] 55.1% | [5] 19.4% | [6] 15.9% | [7] 25.7% | [8] 143%
active: [9] -28.2% | [10] 3.38%

COc1cccc(CNc2ccc3ncnc(Nc4ccc(F)c(Cl)c4)c3c2)c1
inactive: [1] 94.9% | [2] 26% | [3] 52.8% | [4] 32.5% | [5] 29.8% | [6] 26.2% | [7] 34.6% | [8] 45.1% | [9] 75.1% | [10] 69.9%

COc1cc2oc(-c3cccc(NC(=O)c4ccccc4)c3)cc(=O)c2c(OC)c1OC
inactive: [1] 76.8% | [2] 103% | [3] 76.2% | [4] 51% | [5] 91.3% | [6] 61.6% | [7] 87.2% | [8] 59.4% | [9] 45.7% | [10] 40.7%

C=C1C(=O)O[C@H]2[C@H]1CC/C(COC(=O)C(=O)c1cn(C)c3ccc(Cl)cc13)=C\CC[C@@]1(C)O[C@@H]21
active: [1] -60.8% | [2] -59.5% | [3] -69% | [4] -93.5% | [5] -91.1% | [6] -91.8% | [7] -75.7% | [8] -96.9% | [9] -34.9% | [10] -15.4%

NNc1nc(-c2cccnc2)nc2c1sc(=S)n2-c1ccccc1
inactive: [1] 68% | [2] 95.1% | [3] 102% | [4] 79.3% | [5] 83.6% | [6] 106% | [7] 97.9% | [8] 124% | [9] 90.5% | [10] 86%
